# In the library only some 19% were active in any assay of this set; here they are far more common.
# IL1B secr inh: inflammasome signaling inhibition, IL-1 beta readout; THP-1 LPS/ATP IL-1B secretion, AlphaLISA, 16 h; stronger effect = lower value; activity change, % at 57.5 µM; hit rate 4.7% among 360,000; in the data active means activity change below about -50%; inconclusive means mostly about -30% to -49%; further: on the % scale 0 is the no-effect control and ±100 the full control effect
#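 Secreted IL-1B measured by AlphaLISA bead assay after 16 h compound exposure of THP-1 cells; compounds (final up to 57.5 uM) added 1 h before LPS (250 ng/mL) and ATP (1.25 mM) stimulation; lower signal means less secretion.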
# DT40 TDP1 no CPT: qHTS for Inhibitors of human tyrosyl-DNA phosphodiesterase 1 (TDP1): qHTS in cells in absence of CPT | DT40 Tdp1-/- hTDP1 cells, no CPT, ATP luminescence, 48 h | Potency, µM (doses to about 46.2 µM), inactives show at the highest dose activity change, negative = growth inhibition, actives largely listed as inhibitors | hit rate 15% among 420,000; further: potency means the concentration at half of the fitted maximal effect; on the % scale 0 is the no-effect control and ±100 the full control effect; nearly all actives have a fitted effect of over 55% in size
#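 Stably hTDP1-transfected Tdp1-null chicken DT40 cells were treated with library compounds minus camptothecin and grown for at least 48 hr at 37 °C, after which cellular ATP was quantified by luminescence.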
# HepG2 tox: kills HepG2 cells in TGF-b inhibitor counter-screen | HepG2 CAGA-GFP viability, ATP luminescence, 18 h | Potency, µM (series often up to 46.1 µM), for the others: at the top dose activity change, negative = cytotoxicity, actives largely listed as cytotoxic | hit rate 0.76% among 410,000 | AID 588856; further: potency means the concentration at half of the fitted maximal effect
#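 CellTiter-Glo luminescence gave cytotoxicity after 18 hours at 37 degrees C. The cells were HepG2 CAGA-GFP in 1% FBS DMEM, stimulated with 500 pg/mL TGF-beta after compound addition. %Activity was normalised to no-cell wells (complete cell-killing) and DMSO (no toxicity), and curves were fitted and classified.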
# TGFb inhibitor: TGF-b pathway inhibition | Potency, µM (titrated, usually from 46.1 µM), for inactives: at the highest dose activity, negative = inhibition, hits mostly inhibitors | HepG2 CAGA-GFP TGF-b/SMAD3 reporter, GFP fluorescence, 18 h; TGF-beta stimulated, 500 pg/mL final | AID 588855 | hit rate 1.2% among 410,000; further: potency means the concentration at half of the fitted maximal effect; on the % scale 0 is the no-effect control and ±100 the full control effect; nearly all actives have a fitted effect of over 65% in size
#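 Inhibition of TGF-beta-driven CAGA-GFP reporter expression in HEPG2 cells is measured by cellular GFP fluorescence after 18 h stimulation with 500 pg/mL recombinant TGF-beta in 1% FBS medium at 37 degrees C.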
# TDP1 cell CPT: DT40-hTDP1 cell growth loss with CPT | chicken DT40 Tdp1-/-;hTDP1 cells + 20 nM CPT, ATP luminescence, 48 h | Potency, µM (doses to about 46.2 µM), for inactives: top-dose activity change, negative = growth inhibition, actives largely listed as inhibitors | hit rate 12% among 420,000 | AID 686979; further: potency means the concentration at half of the fitted maximal effect; on the % scale 0 is the no-effect control and ±100 the full control effect; nearly all actives have a fitted effect of over 55% in size
#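 Chicken DT40 Tdp1-/- cells complemented with human TDP1, 400 cells/well, exposed to compounds plus 20 nM camptothecin for at least 48 h at 37 C; viability read as ATP content by CellTiter-Glo luminescence.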
# TDP1 block: TDP1 (human) enzyme inhibition | Q9NUW8 | recombinant TDP1, AlphaScreen DNA substrate cleavage | Potency, µM (highest dose often 130 µM), for the others: at the highest dose activity change, negative = inhibition, usual class: inhibitors | hit rate 0.28% among 350,000 | AID 485290; further: potency means the concentration at half of the fitted maximal effect; on the % scale 0 is the no-effect control and ±100 the full control effect; nearly all actives have a fitted effect of over 40% in size
# Target sequence (Q9NUW8 whole entry, looked up): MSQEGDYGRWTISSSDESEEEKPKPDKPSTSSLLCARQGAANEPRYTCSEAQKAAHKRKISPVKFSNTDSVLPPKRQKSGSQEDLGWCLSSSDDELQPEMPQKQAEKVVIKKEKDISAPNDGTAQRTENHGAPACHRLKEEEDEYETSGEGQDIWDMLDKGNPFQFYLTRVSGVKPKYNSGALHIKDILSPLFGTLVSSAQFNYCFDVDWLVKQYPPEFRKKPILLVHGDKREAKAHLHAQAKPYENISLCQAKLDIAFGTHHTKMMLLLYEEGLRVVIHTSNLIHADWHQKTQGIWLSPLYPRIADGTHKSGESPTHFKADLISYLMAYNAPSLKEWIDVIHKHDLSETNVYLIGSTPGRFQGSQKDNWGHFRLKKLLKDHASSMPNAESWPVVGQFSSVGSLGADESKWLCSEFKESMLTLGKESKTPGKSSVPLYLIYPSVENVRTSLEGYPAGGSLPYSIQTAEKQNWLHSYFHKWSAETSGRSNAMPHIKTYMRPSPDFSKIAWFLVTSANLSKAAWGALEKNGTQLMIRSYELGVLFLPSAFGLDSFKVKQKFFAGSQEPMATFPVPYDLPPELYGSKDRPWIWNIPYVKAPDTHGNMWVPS
#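 Steps: enzyme plus compound, 15 min RT; add biotin/phosphotyrosine-FITC oligonucleotide (15 nM final), react 5 min; add donor/acceptor beads (10 ug/ml final), 10 min; read AlphaScreen. Tdp1 at 1 nM final.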
# Active calls of the source: *; ? = inconclusive; · = no result shown. Unless noted, the call rests on the fitted dose curve; in most records, active means well fitted curve in the direction sought with a large enough effect; inconclusive means small, poorly fitted or top-dose-only effect, or another doubt; inactive means no such curve, though single readings can be large; an effect the other way counts as inactive or inconclusive.
SMILES,IL1B secr inh,DT40 TDP1 no CPT,HepG2 tox,TGFb inhibitor,TDP1 cell CPT,TDP1 block
CC(C)C[C@@H](CC(=O)N[C@@H](CCCN)CC(=O)N[C@@H]1CCNC[C@H]1C(=O)N[C@H](CC(=O)N[C@@H](CCC(=O)O)CC(=O)O)Cc1ccccc1)NC(=O)[C@@H]1CCCC[C@H]1N,·,·,·,·,·,1%
O=c1c2sc3ccccc3c2n(Cc2ccc(F)cc2Cl)c(=O)n1Cc1ccccc1,·,?,-7%,-1%,?,1%
Cc1ccc(NC(=O)CCCN2C(=O)COc3ccc(C)cc32)c(C)c1,·,12µM*,-36%,·,?,8%
CCN(CC(=O)Nc1ccc(Br)cc1)C(=O)c1nc2nc(C)cc(C)n2n1,12,22%,-20%,-16%,-1%,0%
Cc1ccc(S(=O)(=O)N2CCCCC2)cc1NC(=O)CNc1ccc(C(F)(F)F)cc1,?,?,-18%,?,?,·
Cc1ccc(NS(=O)(=O)c2ccc3c(c2)CCC(C)(C)O3)cc1C,·,·,·,·,·,0%
COc1ccc(N(Cc2ccccc2)C(=O)c2nc(SC)ncc2Cl)cc1,·,5.2µM*,-30%,13µM*,10µM*,6%
C/C(=N\NC(=O)C12CCC(C)(C(=O)O1)C2(C)C)c1ccccc1O (stereo not given),223,13µM*,-45%,?,16µM*,·
O=C(CCCCCCCC(=O)N1CCCCCC1)N1CCCCCC1,0,?,-5%,-10%,23µM*,·
CCN(C(=O)CSc1nc2n[nH]c(C)c2c(=N)n1-c1cccc(OC)c1)c1cccc(C)c1,·,?,-67%,?,23µM*,8%
CN(CCCNC(=O)c1cc2c(=O)[nH]c3ccccc3c2n1C)Cc1ccccc1,-25,?,-7%,11%,-18%,8%
O=C1C2C3C=CC([C@@H]2C(=O)N1Cc1cccnc1)C31CC1 (stereo not given in full),-5,-2%,-9%,17%,-13%,2%
CCOc1ccc(CNC(=O)C2Cc3ccccc3N2C(=O)CC)cc1 (stereo not given),·,-26%,4%,0%,-24%,6%
CCOc1ccccc1CNC(=O)Cc1ccc(NC(=O)N2CCCCc3ccccc32)cc1,·,9.2µM*,-42%,?,12µM*,6%
O=C(N/N=C/c1cc2c(cc1Br)OCO2)c1cccnc1,?,?,-13%,-20%,5%,6%
Cc1noc2ncnc(NCc3ccc(Cl)cc3)c12,·,16µM*,-44%,-24%,13µM*,3%
C=CCn1c(SCC(=O)c2c(N)n(CCC)c(=O)n(C)c2=O)nc2sc(CC)cc2c1=O,0,5.8µM*,3%,-23%,6.5µM*,1%
O=c1c2ccccc2sn1-c1ccc(Cl)c(S(=O)(=O)N2CCOCC2)c1,·,3.2µM*,-35%,?,1.4µM*,2%
CC(=O)Nc1ccc(C(=O)Nc2nc(-c3cccnc3)cs2)cc1,-19,?,-66%,21%,-28%,71µM*
Cn1cc([N+](=O)[O-])c(C(=O)Nc2ccc(Br)cn2)n1,-87*,-6%,-32%,?,-19%,1%
CC(C)(C)NC(=O)CN(Cc1ccccc1)S(=O)(=O)c1ccccc1,-74*,-8%,7%,-12%,-3%,·
O=C(CN1CCCC1c1cccs1)Nc1cccc(S(=O)(=O)N2CCCC2)c1 (stereo not given),11,?,-17%,-15%,15µM*,1%

# Screening results (PubChem BioAssay)
